# Laboratory results from PubChem BioAssay (NCI).
# About 79,000 compounds went through this panel and 15% of them were active in at least one assay; those are over-represented in the sample as a whole. Values without a mark were called inactive. Calls of active or inactive are those of the source. Cut-off read from the data, not from the text of the source: active = growth inhibition above about 70%; inactive = the rest.
# What was measured:
# [1] = NCI Yeast Anticancer Drug Screen. Data for the rad50 strain (AID 155);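 note: 0% = growth of vehicle-only cultures of the same strain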; settings: S. cerevisiae rad50 strain growth inhibition; at 50.0 µM; active compounds read high
# Summary of the method: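 Compounds were tested on a yeast strain with an engineered DNA damage repair alteration; the reported value is growth inhibition normalised to vehicle treatment.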
# [2] = NCI Yeast Anticancer Drug Screen. Data for the mec2-1 strain (AID 157); settings: S. cerevisiae mec2-1 strain, at 50.0 µM, active compounds read high
# Summary of the method: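 Readout is yeast growth inhibition, normalised to vehicle-treated controls, in the mec2-1 strain exposed to compound.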
# [3] = NCI Yeast Anticancer Drug Screen. Data for the sgs1 mgt1 strain (AID 161);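 note: 0% = growth of cultures given vehicle only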; settings: S. cerevisiae sgs1 mgt1 strain, at 50.0 µM, active compounds read high
# Summary of the method: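 Compounds are added to genetically altered yeast, and growth is compared with cultures given vehicle alone to give percent inhibition.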
# [4] = NCI Yeast Anticancer Drug Screen. Data for the cln2 rad14 strain (AID 165);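 note: 0% = growth equal to vehicle treated cultures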; settings: S. cerevisiae cln2 rad14 strain, at 50.0 µM, active compounds read high
# Summary of the method: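 Relative to vehicle controls, growth inhibition of compound-treated cln2 rad14 yeast was recorded.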
# [5] = NCI Yeast Anticancer Drug Screen. Data for the bub3 strain (AID 167); settings: S. cerevisiae bub3 mutant strain, at 50.0 µM, active compounds read high
# Summary of the method: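 Growth of a checkpoint-deficient yeast mutant is measured after compound exposure. Values represent inhibition relative to vehicle.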
# [6] = NCI Yeast Anticancer Drug Screen. Data for the mlh1 rad18 strain (AID 175); settings: S. cerevisiae mlh1 rad18 strain growth inhibition; at 50.0 µM; active compounds read high
# Summary of the method: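 Test agents were incubated with a yeast strain of defined genotype (DNA damage repair defect). Inhibition of growth was derived by comparison with vehicle-exposed cultures.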
SMILES,growth inhibition [1] [%],growth inhibition [2] [%],growth inhibition [3] [%],growth inhibition [4] [%],growth inhibition [5] [%],growth inhibition [6]
COc1nc(SC)nc2c1cnn2C1OC(C(O)CO)C(OC)C1O (configuration not stated),4.85,-1.7,3.35,9.95,-4.6,16.3%
COc1ccccc1NC(=S)NCCO,7.25,8.7,17.6,0.8,21.1,13.6%
CCCCCCOC(=O)CCCCCC1CCCCC1,3.15,-6.5,2.3,-77.4,-6.05,-6.55%
CC(=O)/C(=C/n1ccc(=O)[nH]c1=S)C(=O)Nc1ccc(Cl)cc1,-32,-7.6,4.7,11.7,-20.4,3.4%
CCCCCCCCCCCCCCCCSc1cccc(C)c1,17.7,3.65,22.1,-13.2,1.3,17.1%
O=C(CCCC(=O)Nc1cccc([N+](=O)[O-])c1)CC(=O)c1ccc([N+](=O)[O-])cc1,-2.7,-1.25,-8.2,-4.15,-14.6,8%
O=C(Nc1cccc2ccccc12)OCC1CC1,-4,22.8,-4.55,-6.2,-34.9,-4.4%
COc1cc(-c2ccc([NH2+][B-](F)(F)F)c(OC)c2)ccc1[NH2+][B-](F)(F)F,21.7,-2.05,37.3,29.1,9.1,18.9%
O=C(Nc1cccnc1)c1ccc([N+](=O)[O-])s1,11.1,0.6,29.3,9.25,11.1,16.1%
COC1(OC)C(c2ccc([N+](=O)[O-])cc2)C([N+](=O)[O-])C1(OC)OC (configuration not stated),-14.1,-16.1,-32,-11.4,-8.4,-17.6%
COc1ccc(N2C(=O)C3c4[nH]c5ccccc5c4C4CCCCCCC4C3C2=O)cc1 (configuration not stated),50.1,25.9,22.6,-8.9,11.9,28.6%
CCOc1ccccc1NC(=O)C(=O)Cc1nc2ccccc2s1,-2.65,6.1,-2,-6.75,-0.75,2.9%
O=c1[nH]c(=O)n(C2CC(O)C(CO)O2)cc1Cl (configuration not stated),0.75,-11.1,2.9,11.8,1.45,2.25%
CCN(CC)Cc1cc(Nc2nc(/C=C/c3ccccc3)nc3ccccc23)ccc1O,4.05,-37.5,-3.25,13.9,-6.7,-14.6%
COC1/C=C\OC2(C)Oc3c(C)c(O)c4c(O)c(c(/C=N\NC(=O)CC(=O)N/N=C/c5c6c(O)c7c(O)c(C)c8c(c7c5O)C(=O)C(C)(O/C=C/C(OC)C(C)C(OC(C)=O)C(C)C(O)C(C)C(O)C(C)/C=C/C=C(C)C(=O)N6)O8)c(O)c4c3C2=O)NC(=O)/C(C)=C\C=C/C(C)C(O)C(C)C(O)C(C)C(OC(C)=O)C1C (configuration not stated),-4.5,6.3,-2.2,-5.4,6.75,-16.4%
O=S1(=O)C=C(N2CCCCC2)c2ccccc21,2.65,2.05,-4,-13.3,-52,11.8%
COc1ccc(C(c2cc3c(cc2O)OCO3)n2ccnc2)cc1 (configuration not stated),9.45,11.8,12.3,-55.5,12.1,4.9%
CC(C)N=C(NC#N)NS(=O)(=O)c1cnccc1Nc1ccc(Cl)cc1,-11.1,18.8,-13,-1.9,-18.1,24.8%
COC(=O)c1nc(N)nc(C(=O)OC)c1C(=O)c1cccc([N+](=O)[O-])c1,-11.1,-19.4,-33.2,30.6,-21.7,-16.8%
COC(=O)C(O)C(O)C(O)C(O)C(=O)OC (configuration not stated),2.2,17.4,10.8,-5.65,11.2,13.3%
CCn1cc(C(=O)CCP(=O)(OC)OC)c2ccccc21,7.5,-22.2,3.6,-12.8,5.15,-0.25%

SMILES,growth inhibition [1] [%],growth inhibition [2] [%],growth inhibition [3] [%],growth inhibition [4] [%],growth inhibition [5] [%],growth inhibition [6]
COc1ccc(CC2CC(Cc3ccc(OC)c(OC)c3)C(=O)O2)cc1OC (configuration not stated),-33.9,15.7,-23.4,-33.2,3.95,2.85%
O=c1ccc2ccc(O)cc2o1,-1.45,-6.7,0.9,2.05,-4.65,-11.8%
CC(=O)c1ccco1,17.8,16.4,-5.15,-43,1.25,13.1%
Nc1cn(C2CC(O)C(CO)O2)c(=O)[nH]c1=O (configuration not stated),0,-1.9,-2.5,1,-4.4,-9.05%
Nc1c(N=Nc2ccc(S(=O)(=O)O)cc2)cc2c3c(cccc13)CC2,11.3,2.35,20.6,8.65,-39.5,2.4%
O=C(NC(O)C(=O)O)c1ccc(Cl)cc1 (configuration not stated),-10.9,-10.9,-6.2,17.3,-6.4,-27.9%
COc1cc2c(C)cc(O)cc2c2cc(O)c(C)cc12,22.6,-1.55,-10.3,-5.9,-9.9,91.8% (active)
CP(=O)(CCSc1ccccc1)c1ccccc1 (configuration not stated),-12.5,-20.5,-0.85,23.6,-10.7,-21.1%
Clc1cccc(C=NC23CC4CC(CC(C4)C2)C3)c1Cl,-20.2,-36.5,-40.3,-6,-22.6,-10.2%
C[N+](C)(C)C1CCC1,-2.4,-4.75,-1.75,8.35,-15.1,5.7%
CCN(CC)c1ccccc1S(=O)(=O)O,-5.45,-5.3,2.9,-42.9,-6.85,-6.35%
CC1(C)CCCc2c(-c3ccccc3)cc3c4ccccc4cc[n+]3c21,-8.5,-5.55,-14.6,-21.6,-5,-14.1%
S=C(Nc1ccccc1)Nc1nc(-c2ccccc2)c(N=Nc2ccccc2)s1,29.8,-1,4.05,10.1,12.9,2%
Cc1ccc(SCC(=O)O)c(C)c1,27.1,17.9,18.1,14,7.65,-13.5%
O=C(Nc1ccc(S(=O)(=O)Nc2nccs2)cc1)c1cccnc1Nc1cccc(Cl)c1,36.6,8.5,22.2,1.15,13.4,61.2%
CC(C)N(CCC#N)C(=S)Nc1cccc2ccccc12,17.1,10.1,19.6,14.9,12.2,-8.2%
COC(=O)/C=C/c1ccc2c(c1)CCCC2,18.1,15.1,10.6,-8.7,22.2,24.4%
COC(=O)CNC(=O)C(Cc1ccc(OCc2ccccc2)cc1)NC(=O)OC(C)(C)C (configuration not stated),6.65,11,23.1,2.25,-10.6,26.6%
C[N+]1(CSC(=O)c2ccccc2)CCCCC1,1.95,11.5,12.3,1.6,-9.75,24.9%
CC(C(=O)O)C(C)C(=O)O (configuration not stated),3.3,4.15,9.8,6.45,5.1,14.2%
CC(C)CNC(=S)N/N=C/C=C/c1ccc(C(C)C)cc1,-18.2,-12.7,20.3,-16.1,53.9,0.35%
